# From paper PMC4336329 (PLoS ONE, 2015)
# About 14,000 (4.5%) of roughly 310,000 compounds showed an effect of 50% or more. The effect is printed as a negative number. The entries come from a sample that favours strong results as a whole.
# Molecular target: human ether-à-go-go-related gene (hERG) potassium channel (human, UniProt Q12809)
# Experiment: primary screen, population patch clamp on CHO cells stably expressing hERG; higher = less effect of the substance
# 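Note: peak tail current of the secondary pulse compared with the same well before compound.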
# human ether-à-go-go-related gene (hERG) potassium channel, sequence (Q12809 whole entry, looked up): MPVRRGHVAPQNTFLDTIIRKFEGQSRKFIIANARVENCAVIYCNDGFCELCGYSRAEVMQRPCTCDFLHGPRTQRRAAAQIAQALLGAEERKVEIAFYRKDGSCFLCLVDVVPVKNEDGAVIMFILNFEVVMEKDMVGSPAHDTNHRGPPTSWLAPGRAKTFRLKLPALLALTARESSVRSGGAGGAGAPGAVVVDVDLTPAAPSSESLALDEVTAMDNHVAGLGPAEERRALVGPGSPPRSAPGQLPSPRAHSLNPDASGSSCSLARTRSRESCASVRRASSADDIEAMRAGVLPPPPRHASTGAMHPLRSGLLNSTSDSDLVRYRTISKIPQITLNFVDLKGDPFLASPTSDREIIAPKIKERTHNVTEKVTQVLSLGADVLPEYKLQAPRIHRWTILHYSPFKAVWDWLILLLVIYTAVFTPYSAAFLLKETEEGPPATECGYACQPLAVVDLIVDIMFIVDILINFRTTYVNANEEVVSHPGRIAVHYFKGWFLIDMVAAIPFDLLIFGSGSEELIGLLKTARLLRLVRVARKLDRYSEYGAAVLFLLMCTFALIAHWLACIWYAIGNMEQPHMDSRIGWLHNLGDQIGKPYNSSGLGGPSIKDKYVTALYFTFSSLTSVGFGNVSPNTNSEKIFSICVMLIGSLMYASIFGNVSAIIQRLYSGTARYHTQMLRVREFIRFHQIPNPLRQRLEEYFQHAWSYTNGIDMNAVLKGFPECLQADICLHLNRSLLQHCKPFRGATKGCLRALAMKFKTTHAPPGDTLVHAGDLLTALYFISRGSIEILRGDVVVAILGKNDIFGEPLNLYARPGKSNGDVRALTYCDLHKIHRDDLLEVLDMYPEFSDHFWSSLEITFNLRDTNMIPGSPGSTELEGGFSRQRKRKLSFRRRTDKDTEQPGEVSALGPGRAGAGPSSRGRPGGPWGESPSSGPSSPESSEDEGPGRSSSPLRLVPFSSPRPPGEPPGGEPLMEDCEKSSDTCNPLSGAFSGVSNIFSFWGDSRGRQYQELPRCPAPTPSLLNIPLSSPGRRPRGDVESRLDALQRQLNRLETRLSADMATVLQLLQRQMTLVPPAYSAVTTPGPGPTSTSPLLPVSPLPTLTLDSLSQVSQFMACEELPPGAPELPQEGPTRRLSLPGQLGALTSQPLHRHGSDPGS
row,Structure (SMILES),"hERG current change (%, negative = inhibition) at 10uM [%]"
1,Cc1ccc(C(=O)N2CCOCC2)cc1Cl,2.91
2,O=C(Nc1c2c(nc3ccccc13)CCCC2)c1ccccc1F,-3
3,OC1CCN(Cc2ccc3ccccc3c2)CC1,13.4
4,O=C(C1CCN(S(=O)(=O)c2cccc3nsnc23)CC1)N1CCCCC1,2.03
5,O=C(COC(=O)c1ccc(Br)o1)Nc1ncc([N+](=O)[O-])s1,10.6
6,CC(C)CNC(=O)COc1ncnc2sccc12,-37.4
7,O=C(Cc1ccc([N+](=O)[O-])cc1)N1CCN=C1SCc1ccccc1,-7.33
8,CCN(CC)CCNC(C(=O)Nc1cc(C(F)(F)F)ccc1Cl)c1ccccc1 (stereo not drawn),-76.4
9,COc1ccccc1N1CCN(S(=O)(=O)c2cn(C)nc2C)CC1,-2.6
10,O=C(CN1CCN(Cc2ccccc2)CC1)Nc1cccc(Cl)c1,-60.7
11,Cc1cc(C)n2c(=S)[nH]nc2n1,19.6
12,CC(=O)N1CCN(c2ccc([N+](=O)[O-])c(-n3nc(C)cc3C)c2)CC1,-51.9
13,CCC(C(=O)NCCCN(CC)Cc1ccccc1)n1nc(C)c2sc3ccccc3c2c1=O (stereo not drawn),-68.1
14,O=C(Cc1ncn[nH]1)NCCc1ccccc1,-3.77
15,CCCNC(=O)Cn1cccc1C(=O)c1ccccc1,14.7
16,CCOc1cccc(CN2CCN(Cc3ccc(C)o3)C(CCO)C2)c1O (stereo not drawn),-13.1
17,O=C(Nc1ccnn1C1CCN(Cc2cccc(F)c2F)CC1)C1CCCC1,-23.2
18,O=C(NCCN1CCOCC1)c1cc2c(=O)n3ccccc3nc2n1Cc1ccccc1,-5.9
19,COc1ccccc1N1CCN(C/C=C/c2ccc(N(C)C)cc2)CC1,-53.9
20,OCCC#Cc1ccc(CN2CCN(Cc3ccccc3)C(CCO)C2)cc1 (stereo not drawn),-15
21,CN1CCN(C(=S)NCCc2ccccc2)CC1.O=C(O)C(=O)O,-14.5
22,CC(C)(C)C(=O)Nc1cc(NC(=O)C(C)(C)C)cc(C(=O)NNC(=O)c2ccncc2)c1,16.5
23,Cc1ccc2c(CN3CCCCC3)cc(=O)oc2c1C,-1.49
24,COC(=O)/C(C#N)=C/c1c(Oc2cccc(C)c2C)nc2ccccn2c1=O,-12.6

row,Structure (SMILES),"hERG current change (%, negative = inhibition) at 10uM [%]"
1,O=C(O)C(=O)O.c1ccc(COc2ccc(OCCCCN3CCCC3)cc2)cc1,-64
2,COc1ccc(CN(C(=O)c2cccs2)C(C(=O)NC2CCCCC2)c2ccc3ncccc3c2)cc1 (stereo not drawn),-47.9
3,CNC(=O)CC1C(=O)N(c2ccc(F)cc2)C(=S)N1NC(=O)c1ccc(Br)cc1 (stereo not drawn),2.82
4,CC1CC1C(=O)OCc1cc(=O)n2cc(Br)ccc2n1 (stereo not drawn),-16.2
5,Cc1ccc(-c2nc(CS(=O)(=O)CC(=O)N3CCc4ccccc4C3)c(C)o2)cc1,-16
6,O=C(Nc1nc2ccc(Cl)cc2s1)C1CC1,28.7
7,N#C/C(=C/c1ccc(N2CCCCCC2)o1)c1ccc(Cl)cc1,-3.68
8,CC1CCN(c2c(NCC3CCC(C(=O)N4CCCC(C)C4)CC3)c(=O)c2=O)CC1 (stereo not drawn),2.75
9,N#C/C(=C\c1ccc(Cl)cc1)c1nc2ncccc2[nH]1,-15.1
10,O=C(c1cccc([N+](=O)[O-])c1)N1CCN(c2cccc(Cl)c2)CC1,-57.4
11,CN1CCN(c2ccc([N+](=O)[O-])cc2/C=N/NC(=O)c2cccc([N+](=O)[O-])c2)CC1,-54
12,O=C(NC(=S)Nc1ccccc1)c1cc([N+](=O)[O-])ccc1N1CCOCC1,6.13
13,CCOC(=O)Cc1csc(NC(=O)CSc2nnc(-c3ccncc3)n2Cc2ccco2)n1,-5.63
14,COc1ccc(COCC(O)CN2CCC(C(N)=O)CC2)cc1OC (stereo not drawn),-7.47
15,O=C(Cc1n[nH]c(=O)c2ccccc12)Nc1cccc(S(=O)(=O)N2CCCCCC2)c1,-57.8
16,O=C(Nc1ccc(NC(=O)c2ccc3c(c2)OCO3)cc1)c1cccc(Cl)c1,24.9
17,CN(C)CCn1c2c(c(SCC(=O)Nc3ccc4c(c3)OCCO4)nc1=O)CCC2,-16.1
18,O=C(CSc1nnc(-c2ccc(Br)cc2)n1CCc1ccccc1)NC1CCS(=O)(=O)C1 (stereo not drawn),-86.8
19,Cc1cc(-c2ccc(C)c(S(=O)(=O)NCC3CCN(Cc4ccc(F)cc4)CC3)c2)on1,-66.2
20,COc1ccccc1N1CCN(C(=O)c2cccc(N3C(=O)C4C5C=CC(C5)C4C3=O)c2)CC1 (stereo not drawn),5.22
21,CC(C)C[C@H](NC(=O)N1CC(=O)Nc2ccccc21)C(=O)N[C@@H](Cc1ccccc1)C(=O)O,13.2
22,CCCNC(=O)c1cc(-c2ccccc2)c(N2CCCCC2)s1,14.2
23,COc1ccc(CCNC(=O)C(=O)NCC2OCCN2S(=O)(=O)c2ccc(Br)cc2)cc1 (stereo not drawn),-7.02
24,Cc1cc(C(=O)COC(=O)c2cccnc2Cl)c(C)n1CC1CCCO1 (stereo not drawn),-20.1

row,Structure (SMILES),"hERG current change (%, negative = inhibition) at 10uM [%]"
1,CCOC(=O)Cn1c(=O)n(CC(=O)OCC)c2ccccc21,12.3
2,C=CCNC(=O)CCCc1ccccc1,7.65
3,COCCn1c(=N)c(S(=O)(=O)c2ccc(F)cc2)cc2c(=O)n3cccc(C)c3nc21,-22.5
4,COCc1ccc(CN2CCCC(C(=O)Nc3ccc(-c4cccc(OC)c4)cc3)C2)o1 (stereo not drawn),-0.711
5,CN(C)CCn1c2c(c(SCC(=O)Nc3cccc(C(F)(F)F)c3)nc1=O)CCCC2,-68.8
6,O=C1CSc2ccccc2N1Cc1ccccc1F,-55.8
7,O=C(NC1CCS(=O)(=O)C1)/C(=C\c1ccco1)NC(=O)c1ccccc1 (stereo not drawn),1.36
8,CC(CCc1ccccc1)NC(=O)CNC(=O)COc1ccccc1 (stereo not drawn),-0.873
9,O=C(Nc1ccc(N2CCOCC2)cc1)NC1CCCCC1,6.25
10,COc1ccc(C(=O)CNc2ccccc2Br)cc1,18.8
11,CN(C(=O)c1ccc(OC2CCN(CCc3ccccc3)CC2)cc1)C1CCOCC1,-9.93
12,CCN(CC)CCSc1nc2ccc(OC)cc2[nH]1.Cl,-64.7
13,CN(Cc1ccccc1)C1=CC(=[N+]2CCCC2)CC(C)(C)C1.[I-],-55.4
14,O=C(C1CC1)N1CCN(Cc2ccccc2)CC1,-32.1
15,Cc1cc(C)nc(N2CCN(c3ccc(F)cc3)CC2)n1,13.2
16,CCC1CCc2sc(C(=O)NCC(c3ccc(OC)cc3)N3CCOCC3)cc2C1 (stereo not drawn),-5.82
17,Cc1ccccc1NC(=O)C1=CC=CN2CCS(=O)(=O)N=C12,-11.7
18,COc1ccc(-c2cc(-c3ccccc3)no2)cc1,9.77
19,COc1ccc(C(=O)c2coc3ccc(OC(C)=O)cc23)cc1,24.9
20,CC(C(=O)Nc1ccccc1)N(C)Cc1cccs1 (stereo not drawn),8.67
21,COS(=O)(=O)[O-].C[N+]1(C)CCC(=C(c2ccccc2)c2ccccc2)CC1,-71
22,CCS(=O)(=O)Nc1ccc(C2=NN(S(=O)(=O)CC)C(c3cccs3)C2)cc1 (stereo not drawn),-9.32
23,Cc1ccc(NC(=O)Cc2ccc(Cl)c(Cl)c2)cc1S(=O)(=O)N(C)C,7.88
24,Cc1c(CC(=O)N2C[C@H]3C[C@@H](C2)c2cccc(=O)n2C3)c(=O)oc2c(C)c(O)ccc12,4.94

row,Structure (SMILES),"hERG current change (%, negative = inhibition) at 10uM [%]"
1,CCOc1ccc(N2C(=O)CC(N3CCN(c4ccccc4F)CC3)C2=O)cc1 (stereo not drawn),6.59
2,Cc1ccc(/C=C/C(=O)Nc2cc(S(=O)(=O)N3CCOCC3)ccc2N2CCOCC2)cc1,-43.2
3,O=C(C1CC1)N1CCc2cc(Br)cc(S(=O)(=O)NCc3ccco3)c21,-41
4,O=C(O)c1cnc(-c2ccccc2)nc1Sc1cccc(Cl)c1,26.7
5,OCCCNCc1cccc2ccccc12,-15.8
6,CC(Oc1ccc2c(-c3ccccc3)cc(=O)oc2c1)C(=O)N[C@H](Cc1c[nH]c2ccccc12)C(=O)O (stereo partly drawn),7.48
7,CC1(C)CC(=O)C=C(NCCN2CCN(C(=O)Nc3ccc(Cl)c(Cl)c3)CC2)C1,-24
8,Cc1cc2n(c(=O)c1C#N)CCCN2c1cccc(Cl)c1,-65
9,CCS(=O)(=O)N1CCN(C2CCC(c3ccccc3)CC2)CC1.O=C(O)C(=O)O (stereo not drawn),-17.2
10,CC(C)(C)C1=C(C#N)C(c2cccnc2)C(C#N)=C(N)O1 (stereo not drawn),4.42
11,Cc1ccc(-c2cnc(NCc3cc4c(cc3[N+](=O)[O-])OCO4)n2C)cc1C,-48.6
12,CCN(Cc1nc2ccccc2c(=O)[nH]1)Cc1nc2cc(OC)c(OC)cc2c(=O)[nH]1,14.9
13,N#C/C(=C\c1c(N2CCN(c3ccccc3)CC2)nc2ccccn2c1=O)S(=O)(=O)c1ccccc1,2.28
14,COc1ccc(CN2CCN(Cc3ccc(C(F)(F)F)cc3)CC2)cc1.O=C(O)C(=O)O,-65.7
15,O=C(NCC(O)COc1ccc([N+](=O)[O-])cc1)c1ccccc1 (stereo not drawn),-40.4
16,CCCN1CCC(NCc2cn(C)nc2-c2ccc(Oc3ccccc3)cc2)CC1,-66.1
17,COc1ccccc1C(=O)Nc1cc(C)on1,7.07
18,O=C(NCCC1CCCCN1S(=O)(=O)c1ccc(F)cc1)C(=O)NCc1ccccn1 (stereo not drawn),-11.9
19,Cc1cc(Nc2cccc(F)c2)n2c(n1)nc1ccccc12,3.44
20,O=S(=O)(NC1CCCCC1Sc1ncccn1)c1ccccc1 (stereo not drawn),-5.72
21,COc1ccc(OCc2n[nH]c(=S)n2-c2ccc(C)cc2)cc1,0.659
22,Cc1ccc2[nH]c(=O)c(CN3CCCCC3)c(-c3ccccc3)c2c1,-53.6
23,Cc1ccc(CNC(=O)c2csc3c2CCCCC3)cc1,2.19
24,CCCN1CCc2c(sc(NC(=O)CCS(=O)(=O)c3ccccc3)c2C(=O)OC)C1.Cl,-67
